Test results from PubChem BioAssay (NCATS).
Results filed as inconclusive are left out. A number with no mark means an inactive call. Activity calls are given as the source filed them. Calls follow the shape of the dose curve; as a rule, active = well fitted inhibition curve with a large enough effect; inconclusive = small, poorly fitted or top-dose-only effect; inactive = flat fitted curve, though single readings scatter.
% is scaled to controls: 0 for no effect and ±100 for the full control effect.

Assay: P-glycoprotein substrates identified in KB-8-5-11 adenocarcinoma cell line, qHTS therapeutic library screen (AID 1346987); also: nearly all actives have a fitted effect of over 65% in size
Settings: KB-8-5-11 (P-gp overexpressing) viability, CellTiter-Glo, 72 h; series mostly up to 44.5 µM; activity change, negative = cytotoxicity: at the top concentration
Procedure, shortened: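 Steps: plate 500 KB-8-5-11 cells/well in DMEM + 10% FCS (colchicine removed); pin compounds in dose-response; incubate 72 h, 37 degree C, 5% CO2; add CellTiter-Glo, 5 min; read luminescence.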
For `C[C@H](O)C(O)(C(=O)OCc1ccccc1NC(=O)CCC(N)C(=O)O)[C@H](C)O` (some centres undefined), the “outcome” value was “inactive [at 17.3 µM]”.
With `CC(O)C1NC(=O)C2CCCN2C1=O` (centres undefined) the “activity change, negative = cytotoxicity” value was 0.527% [at 93.4 µM].
With `OCC1=C[C@@H](O)[C@@H]2C=CO[C@@H](O[C@@H]3O[C@H](CO)[C@@H](O)[C@H](O)[C@H]3O)[C@H]12` the “activity change, negative = cytotoxicity” value was 8.53%.
In the case of `C=C[C@@]1(C)CCC2=C([C@H]1OC(C)=O)[C@H](OC(C)=O)CC1[C@](C)(C(=O)OC)CC[C@H](OC(C)=O)[C@]21C` (some centres undefined), the “activity change, negative = cytotoxicity” value is reported as -9.5% [at 17.3 µM].
For `C=C1CC[C@@]2(OC1)O[C@H]1CC3[C@@H]4CC=C5C[C@@H](O)C[C@@H](O[C@@H]6OC[C@H](O)[C@H](O)[C@H]6O[C@@H]6O[C@@H](C)[C@H](O)[C@@H](O)[C@H]6O)[C@]5(C)C4CC[C@]3(C)[C@H]1[C@@H]2C` (some centres undefined), the “outcome” value was “inactive [at 17.3 µM]”.
With `CCC12CCCN3CCc4c(n(c5ccccc45)C(O)C1)C32` (centres undefined) the “activity change, negative = cytotoxicity” value was 9.8%.
For `COCCCc1sc(-c2ccccc2)nc1C(=O)Nc1ccccc1-c1nc2cc(CN3CCCC3)cnc2s1`, the “activity change, negative = cytotoxicity” value was -10.1% [at 17.3 µM].
In the case of `COc1cc(/C=C/C(=O)O[C@H]2C[C@@H]3C(C(=O)O)=CO[C@@H](O[C@@H]4O[C@H](CO)[C@@H](O)[C@H](O)[C@H]4O)[C@@H]3[C@H]2C)ccc1O`, the “outcome” value is reported as “inactive [at 17.3 µM]”.
In the case of `COC(=O)C1=COC(O[C@@H]2O[C@H](CO)[C@@H](O)[C@H](O)[C@H]2O)[C@@H]2[C@@](C)(O)[C@@H](OC(=O)/C=C/c3ccccc3)C[C@]12O` (some centres undefined), the “activity change, negative = cytotoxicity” value is reported as 0.85% [at 17.3 µM].
For `CCCN(CCN1CCN(c2ccccc2OC)CC1)C1CCc2ncsc2C1` (centres undefined), the “activity change, negative = cytotoxicity” value was -5.38%.
For `CC(=O)O[C@@H]1[C@H](O[C@@H]2O[C@H](CO)[C@@H](O)[C@H](O)[C@H]2O)[C@@H](O[C@@H]2O[C@@H](C)[C@H](O)[C@@H](O[C@@H]3O[C@H](CO)[C@@H](O)[C@H](O)[C@H]3O)[C@H]2O)[C@H](OC(=O)[C@]23CCC(C)(C)C[C@H]2C2=CCC4[C@@]5(C)C[C@H](O)[C@H](O[C@@H]6O[C@H](C(=O)O)[C@@H](O)[C@H](O)[C@H]6O)[C@@](C)(C(=O)O)C5CC[C@@]4(C)[C@]2(C)CC3)O[C@@H]1C` (some centres undefined), the activity change, negative = cytotoxicity was 8.71% [at 9.29 µM].
For `Nc1ncnc2c1ncn2[C@H]1O[C@@H](C(=O)N2CCN(CC(=O)Nc3cccc4c3CNC4=O)CC2)[C@H](O)[C@@H]1O`, the “outcome” value was “inactive”.
In the case of `C=CCC1=C[C@]2(OC)[C@H](C)[C@@H](c3ccc(OC)c(OC)c3)O[C@]2(OC)CC1=O`, the “activity change, negative = cytotoxicity” value is reported as 2.51%.
With `C=C1C[C@H](O)[C@@H](O)[C@@]2(C)C1[C@@H](O)[C@H]1OC(=O)C3[C@@H](C)[C@@H](O)[C@H](O)C2[C@]31C` (some centres undefined) the “outcome” value was “inactive”.
With `CC1(C)Oc2ncnc(N)c2N=C1c1ccc(C2CCC(CC(=O)O)CC2)cc1` (centres undefined) the “activity change, negative = cytotoxicity” value was -13.5%.
In the case of `CCC(C)/C=C(C)/C=C/C1=CC2=C(Cl)C(=O)C(C)(O)C(=O)C2(O)C(OC)O1` (centres undefined), the “outcome” value is reported as “inactive [at 17.3 µM]”.
With `CC(=O)O[C@H]1[C@H](O[C@H]2CC[C@]34C[C@]35CC[C@]3(C)[C@@H]([C@@]6(C)CC[C@@H](C(C)(C)O)O6)[C@@H](O)C[C@@]3(C)[C@@H]5C[C@H](O[C@@H]3O[C@H](CO)[C@@H](O)[C@H](O)[C@H]3O)[C@H]4C2(C)C)OC[C@@H](OC(C)=O)[C@@H]1O` the “outcome” value was “inactive”.
With `C[C@@]1(C(=O)O)CCC[C@@]2(C)C3=CC[C@H]4C[C@@]3(CC[C@H]12)CC4(O)CO` (some centres undefined) the “outcome” value was “inactive”.
With `C=C1[C@H](OC(C)=O)[C@H]2[C@@H](OC(=O)c3ccccc3)[C@@H](C)C[C@]2(O)[C@@H](OC(C)=O)[C@H](C)/C=C/C(C)(C)C(=O)[C@H](OC(C)=O)[C@H]1OC(C)=O` the “activity change, negative = cytotoxicity” value was -9.96% [at 17.3 µM].
With `COC1OC(=O)C2=C1C1(C)CCCC(C)(C)C1CC2O` (centres undefined) the “activity change, negative = cytotoxicity” value was 3.06%.
In the case of `COc1ccc(O[C@@H]2O[C@H](CO)[C@@H](O)[C@H](O)[C@H]2O)cc1OC`, the “activity change, negative = cytotoxicity” value is reported as 3.47%.
For `CCCC1=CC2=C(CO1)C(=O)C(C)(O)C(OC(=O)c1c(C)cc(OC)cc1O)C2` (centres undefined), the “activity change, negative = cytotoxicity” value was 2.68% [at 17.3 µM].
With `Cc1onc(-c2c(Cl)cccc2Cl)c1CC(=O)NCc1ccc(OCC(F)(F)F)nc1` the “activity change, negative = cytotoxicity” value was -11.6%.
In the case of `CCOC(=O)CSc1nc2c(sc3ccccc32)c(=O)n1CCCN1CCCC1`, the “activity change, negative = cytotoxicity” value is reported as -20.7%.
For `COc1ccc(-n2[nH]c3c(cnc4ccccc43)c2=O)cc1`, the “activity change, negative = cytotoxicity” value was 5.31%.
With `CC(=O)N[C@H](Cc1c[nH]c2ccccc12)C(=O)OCc1cc(C(F)(F)F)cc(C(F)(F)F)c1` the “activity change, negative = cytotoxicity” value was 2.17%.
In the case of `COc1cccc(CN(C(=O)CC(C)(C)C)C2CC(C(=O)N3CCNCC3)N(Cc3ccc4c(c3)OCO4)C2)c1` (centres undefined), the “activity change, negative = cytotoxicity” value is reported as 1.15%.
For `CC1=COC(OC2OC(CO)C(O)C(O)C2O)C2C(CO)CC(OC(=O)/C=C/c3ccc(O)cc3)C12` (centres undefined), the “outcome” value was “inactive [at 17.3 µM]”.
In the case of `C[C@H](/C=C/[C@@]1(O)[C@H](C)CC(=O)CC1(C)C)O[C@@H]1O[C@H](CO[C@@H]2OC[C@@H](O)[C@H](O)[C@H]2O)[C@@H](O)[C@H](O)[C@H]1O`, the “outcome” value is reported as “inactive [at 17.3 µM]”.
In the case of `NC(N)=NCCC[C@H](NC(=O)c1sccc1NS(=O)(=O)c1cccc2nsnc12)C(=O)O`, the “outcome” value is reported as “inactive”.
With `CCc1nn(CCO)c(CC)c1Oc1cc(C#N)cc(C#N)c1` the “activity change, negative = cytotoxicity” value was -0.0104%.
With `C[C@@H]1O[C@@H](O[C@@H]2\C=C/C=C\C=C/C=C\C[C@H](C)OC(=O)/C=C\[C@H]3O[C@@H]3C[C@H](O)C[C@]3(O)C[C@@H](O)[C@@H](C(=O)O)[C@H](C2)O3)[C@H](O)[C@H](N)[C@@H]1O` the “activity change, negative = cytotoxicity” value was 9.42%.
With `COc1cc(O)cc(O[C@@H]2O[C@H](CO)[C@@H](O[C@@H]3OC[C@](O)(CO)[C@H]3O)[C@H](O)[C@H]2O)c1OC` the “outcome” value was “inactive [at 17.3 µM]”.
In the case of `CC(C)=CC1C[C@](C)(O)[C@@H]2[C@H]3CCC4[C@@]5(C)CC[C@H](O[C@@H]6OC[C@H](O)[C@H](O[C@@H]7O[C@H](CO[C@@H]8O[C@H](CO)[C@@H](O)[C@H](O)[C@H]8O)[C@@H](O)[C@H](O)[C@H]7O)[C@H]6O[C@@H]6O[C@@H](C)[C@H](O)[C@@H](O)[C@H]6O)C(C)(C)[C@@H]5CC[C@@]4(C)[C@@]34CO[C@@]2(C4)O1` (some centres undefined), the activity change, negative = cytotoxicity is reported as 9.35% [at 9.29 µM].
With `COc1cc2c(cc1O)CC(O)(CO)C(CO)C2c1ccc(OC2OC(CO)C(O)C(O)C2O)c(OC)c1` (centres undefined) the “outcome” value was “inactive [at 17.3 µM]”.
`CC1(C)CC[C@]2(C(=O)O)CC[C@]3(C)C(=CCC4[C@@]5(C)CC[C@H](O[C@@H]6O[C@H](C(=O)O)[C@@H](O)[C@H](O[C@@H]7O[C@H](CO)[C@H](O)[C@H](O)[C@H]7O)[C@H]6O[C@@H]6O[C@H](CO)[C@@H](O)[C@H](O)[C@H]6O)C(C)(C)C5CC[C@]43C)[C@@H]2C1` (some centres undefined) gave an activity change, negative = cytotoxicity of 3.75% [at 5.11 µM].
For `O=C(O[C@H]1[C@H](Oc2ccc(O)cc2CO)O[C@H](CO)[C@@H](O)[C@@H]1O)c1ccccc1`, the “outcome” value was “inactive [at 17.3 µM]”.
In the case of `CCOc1ncc(S(=O)(=O)N2CCN(CC)CC2)cc1-c1nc2c(CC)n(CCOC)nc2c(=O)[nH]1`, the “activity change, negative = cytotoxicity” value is reported as -3.65%.
For `CC1(C)C=Cc2c(ccc3c2N=C2C(C)(C)[C@@H]4C[C@]56CCCN5C(=O)[C@@]4(C[C@]23O)NC6=O)O1`, the “activity change, negative = cytotoxicity” value was 7.44% [at 17.3 µM].
